Measurements published in paper PMC5540273 (PLoS ONE, 2017).

What was measured:
CTK = test system: T1, CTK
T1 construct: gene MATK

DCAMKL1 = test system: T2, DCAMKL1
T2 construct: gene DCLK1

DCAMKL3 = test system: T3, DCAMKL3
T3 construct: gene DCLK3

DLK = test system: T4, DLK
T4 construct: gene MAP3K12

DRAK1 = test system: T5, DRAK1
T5 construct: gene STK17A
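Also: kd values determined as follow-up on hits from a single-replicate KINOMEscan panel screen.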

## Cc1cccc(-c2nc(Nc3ccc4[nH]nnc4c3)c3ccccc3n2)n1 [GW867587]
CSNK2A1
  Kd: 770 nM

## O=C(Nc1ccccc1)Nc1ccc(Oc2ccc3nccn3n2)cc1
CTK
  Kd: > 10000 nM

## COC(=O)c1cccc(NC(=O)NCCNc2ccnc(Nc3ccc(F)cc3)n2)c1 [GSK1379883]
DCAMKL1
  Kd: > 10000 nM

## C[C@@H]1CCN(C(=O)CO)C[C@@H]1N(C)c1ncnc2[nH]ccc12
DCAMKL3
  Kd: 240 nM

## Clc1ccc(-c2cc(-c3c[nH]nc3-c3ccccn3)ccn2)cc1 [GW681251]
DLK
  Kd: > 10000 nM

## CSc1nn2c(=O)cc(N3CCOCC3)nc2n1Cc1cccc(Cl)c1Cl [GSK2347225]
DLK
  Kd: > 10000 nM

## FC(F)(F)c1ccc(-c2cc(-c3c[nH]nc3-c3ccccn3)ccn2)cc1 [GW599550]
EIF2AK1
  Kd: > 10000 nM

## Clc1cccc(-c2nc(Nc3ccncc3)c3ccccc3n2)c1 [GW873004]
EPHA1
  Kd: > 10000 nM

## FC(F)(F)c1ccc(-c2nn3ncccc3c2-c2ccnc(Nc3cccc(C(F)(F)F)c3)n2)cc1 [GW828205]
EPHA4
  Kd: > 10000 nM

## CCC(CC)(CC)n1cnc2c(N)ncnc21 [SKF-97620]
EPHA2
  Kd: > 10000 nM

## NC(=O)c1sc(-n2cnc3ccccc32)cc1OCc1ccccc1F [GSK1024306]
EGFR
  Kd: 1300 nM

## Oc1ccc2ncnc(Nc3ccc(OCc4ccccc4)cc3)c2c1 [GI262866]
EGFR
  Kd: 9.3 nM

## COc1cc2c(Nc3cccc(NC(=O)c4ccccc4)c3)ncnc2cc1OCCCN1CCOCC1 [GSK223810]
EGFR
  Kd: 1400 nM

## CS(=O)(=O)CCNCc1ccc(-c2ccc3ncnc(Nc4ccc(OCc5ccccc5)c(Cl)c4)c3c2)o1.Cl [GW574783]
EGFR
  Kd: 0.82 nM

## Clc1cc(Nc2ncnc3cc[nH]c23)ccc1OCc1ccccn1
EGFR
  Kd: 8.4 nM

## N#Cc1ccc(Oc2ccc(Nc3ncnc4cc[nH]c34)cc2Cl)cc1
EGFR
  Kd: 97 nM

## Cl.Fc1ccccc1COc1ccc(Nc2ncnc3ccc(-c4nnc(C(F)(F)F)o4)cc23)cc1Cl [GW424170]
EGFR
  Kd: 43 nM

## Cl.c1ccc(Cn2ccc3cc(Nc4ncnc5ccccc45)ccc32)cc1 [GW275568]
EGFR
  Kd: 5 nM

## Cn1ccc2ncnc(Nc3ccc(Oc4cccc(Cl)c4)c(Cl)c3)c21
EGFR
  Kd: 4.3 nM

## COc1cc2ncnc(Nc3ccc(OCc4ccccc4Br)c(Cl)c3)c2cc1OC.Cl [GI261590]
EGFR
  Kd: 2.4 nM

## O=C(Nc1n[nH]c2nc(-c3ccco3)c(Br)cc12)c1ccc(CN2CCCC2)cc1.O=C(O)[C@H](O)[C@@H](O)C(=O)O [SB-742352]
EPHA4
  Kd: > 10000 nM
EPHA6
  Kd: > 10000 nM

## Fc1cccc(COc2ccc(Nc3ncnc4sc(-c5ccc[nH]5)cc34)cc2Cl)c1 [GW707818]
EGFR
  Kd: 2.6 nM

## Cl.Cn1ccc(-c2cccc(Nc3ccnc4cc(-c5nccs5)ccc34)c2)n1 [GW525701]
EPHA3
  Kd: > 10000 nM

## O=C(CCO)NCCn1ccc2ncnc(Nc3ccc(Oc4cccc(C(F)(F)F)c4)c(Cl)c3)c21
EGFR
  Kd: 2.3 nM

## OCCOCCn1ccc2ncnc(Nc3ccc(Oc4cccc(Cl)c4)c(Cl)c3)c21
EGFR
  Kd: 8.5 nM

## COc1ccc(Nc2nccc(N3CCC(NC(=O)c4cccc(NC(C)=O)c4)C3)n2)cc1 (centres unmarked) [GSK1379732]
DYRK1B
  Kd: > 10000 nM

## Cc1cc(N2CCC(NS(=O)(=O)c3ccc(F)cc3)CC2)nc(Nc2cccc(C#N)c2)n1.O=C(O)C(F)(F)F [GSK1653537]
DYRK1B
  Kd: 2800 nM

## Cl.c1ccc(Cn2ncc3cc(Nc4ncnc5ccccc45)ccc32)cc1 [GW273749]
EGFR
  Kd: 7.6 nM

## Fc1cccc(COc2ccc(Nc3ncnc4cc[nH]c34)cc2Cl)c1
EGFR
  Kd: 1.3 nM

## Cl.O=S(=O)(c1cccc(F)c1)c1ccc(Nc2ncnc3cc(Br)sc23)cc1Cl [GSK306886]
EGFR
  Kd: 61 nM

## CCn1c(-c2ccncc2)nc2cnccc21 [SB-735216]
EPHA3
  Kd: > 10000 nM

## Nc1n[nH]c2nnc(-c3ccccc3)cc12 [SB-517389]
DYRK1B
  Kd: 7000 nM

## CC(C)(C)OC(=O)NC1CCCN(c2cc(-c3ccc4c(N)n[nH]c4c3)nc(N)n2)C1 (centres unmarked) [GSK2286096]
DRAK1
  Kd: 130 nM
DYRK1B
  Kd: > 10000 nM
DYRK2
  Kd: 440 nM

## CS(=O)(=O)CCNCc1nc(-c2ccc3ncnc(Nc4ccc(OCc5cccc(F)c5)c(Cl)c4)c3c2)cs1.Cl [GW583340]
EGFR
  Kd: 0.69 nM

## O=c1cc(N2CCOCC2)nc2n(Cc3cccc(Cl)c3)ccn12 [GSK2296823]
EPHA3
  Kd: > 10000 nM
